PubChem BioAssay

Test: small-molecule microarray binders of probe aXIP, primary screen, biochemical, NeuroSMM set, 635/667 nm fluorescence (AID 1119);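 note: probe is the protein aXip251-270 applied at 1 µg/mL to compound-printed slides; binding of probe to printed compounds measured as 667 nm fluorescence plus signal to noise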
Conditions: higher = more signal, called active from +8 up or from −8 down

Composite Z-score, inactive:
COCCCNC(=O)[C@@]1(Sc2ccc(C)cc2)CC(=O)N(C2CCCCC2)[C@@H]1c1ccc(CO)cc1I 0.441
[N-]=[N+]=NCc1ccccc1C[C@]1(C(=O)O)COC(c2ccc(OCCCO)cc2)=N1 -0.496
COC(=O)[C@@]1(Cc2ccc(OC)cc2)[C@H]2c3cc(C(=O)N(C)C)n(Cc4ccsc4Br)c3C[C@H]2CN1C(=O)c1ccccc1 -0.362
CCCCC(=C=CC[C@@H](O)c1ccc(OCCO)cc1)C[C@@H](O)c1ccccn1 0.111
O=C1NC(=O)C2C1C=CC(C(O)c1cccc(O)c1)N2Nc1ccc(Cl)cc1Cl (configuration not stated) -0.136
[N-]=[N+]=NCc1ccccc1C[C@]1(C(=O)NCc2ccccc2)N=C(c2ccc(OCCCO)cc2)O[C@H]1c1ccccc1CN=[N+]=[N-] 0.597
O=C1O[C@H](c2ccccc2)[C@H](c2ccccc2)N2[C@H]1[C@@H](C(=O)N1CCN(c3ncccn3)CC1)[C@]1(C(=O)Nc3ccccc31)[C@H]2c1ccc(O)cc1 0.56
COC(=O)[C@@]1(Cc2ccc(F)cc2)[C@H]2c3cc(C(=O)N4CCCC4)n(CCO)c3C[C@H]2CN1C(=O)c1ccccc1 -0.196
O=C1NC(=O)C2C1C=CC(C(O)c1ccc(F)cc1)N2Nc1ccccn1 (configuration not stated) -0.531
CC[C@H](C)C(=O)O[C@H]1CC[C@]2(C)C3=C(CCC2C1(C)C)[C@]1(C)CC[C@H]([C@H](C)CCCC(C)C)[C@@]1(C)CC3 (some centres not stated) -0.014
CCCC[C@H]1OB(O)C[C@H]2C1=C(COC)C[C@H]1C(=O)C=CC(=O)[C@H]12 0.727
CCCCCCCCCCC(O)C1C=CC2C(=O)N(C)C(=O)C2N1N1CCCCC1 (configuration not stated) -0.0231
C=CC[C@]1(C(=O)NCCCOC)N=C(c2ccc(OCCCO)cc2)O[C@H]1c1ccccc1 -0.397
CC1CC/C=C\[C@H]2OC34C=CCN(c5ccc(Cl)cc5)C(=O)[C@H]3N(CCCO)C(=O)[C@]4(C)C2C(=O)O1 (some centres not stated) 0.182
C=C(CC1([C@@H](NP(=O)(c2ccccc2)c2ccccc2)[C@H]2C[C@@H]2CCN(C(=O)OCC)S(=O)(=O)c2ccc(C)cc2)CC1)c1ccccc1 0.39
COCC1=C([C@H](O)CCc2ccccc2)[C@H](CO)n2c(=O)n(-c3ccccc3)c(=O)n2C1 0.0423
COC(=O)c1ccc([C@H](NC(=O)c2ccccc2)[C@]2(C)C[C@H]2C2CCCCC2)cc1 0.293
COCCOC(=O)N1C(=O)[C@@]2(c3cc(C#CC4=CCCCC4)ccc31)[C@H](c1ccccc1OCCO)N1[C@H](c3ccccc3)[C@H](c3ccccc3)OC(=O)[C@H]1[C@@H]2C(N)=O -0.463
C=CCC(OC(C)=O)[C@@H]1[C@@H](N(Cc2cc3ccccc3o2)C(=O)Cc2ccc(OC)cc2)c2cc(OCCCO)ccc2N1C(=O)Cc1ccc2ccccc2c1 (some centres not stated) -0.374
COc1ccc([Si](C)(C)[C@H]2[C@H](CCO)O[C@@]3(C(=O)N(Cc4ccccc4)c4ccc(N(C=O)c5ccccc5)cc43)[C@@H]2C)cc1 -0.328
CC(C)CNC(=O)[C@@H]1c2ccccc2C(=O)N(Cc2ccccc2Cl)[C@H]1c1ccc(CO)cc1 0.191
CCCCNC(=O)c1ccc(C#C[Si](C)(C)C)c(OC(C)=O)c1 0.378
COc1cc2c(cc1O)C(c1ccc(CN3CCCC3)cc1)N(Cc1cccc(OC(F)(F)F)c1)CC2 (configuration not stated) 0.339
C=CCOC(=O)[C@H]1[C@@H]2C(=O)O[C@@H](c3ccccc3)[C@@H](c3ccccc3)N2[C@@H](c2ccc(OCCOC(=O)[C@H]3C[C@H]4C(=O)NCC(=O)N4[C@H]3c3ccc(O)cc3)cc2)[C@]12C(=O)Nc1ccc(I)cc12 -0.0149
NC(=O)N1C(=O)C2C(C1=O)C1C=C(CCCO)C2C(c2ccc(CN3CCCC3)cc2)N1Cc1cccc(OC(F)(F)F)c1 (configuration not stated) 0.463
C=C(CCCC)C(=O)CC[C@H](OC(C)=O)c1ccccc1OCCO 0.7
C=CCC(OC(C)=O)[C@@H]1[C@@H](N(Cc2cccc3ccccc23)C(=O)c2ccc(-c3ccccc3)cc2)c2cc(OCCCO)ccc2N1C(=O)c1ccc2ccccc2n1 (some centres not stated) -0.0401
